LmPK inh: blocks Leishmania mexicana pyruvate kinase activity; Q27686; purified LmPK, Kinase-Glo ATP luminescence, 1 h; Potency, µM (doses to about 57.5 µM), most hits filed as inhibitors; hit rate 0.37% among 290,000; AID 1721
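Kinase-Glo luminescence read after 1 h RT reaction of 0.1 nM LmPK with 0.5 mM PEP and 0.1 mM ADP. Activity scaled between uninhibited and enzyme-free controls.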
FBPA Giardia inh: inhibitors of Giardia lamblia fructose-1,6-bisphosphate aldolase. A8B2U2. Potency, µM (highest dose often 59.6 µM), usual class: inhibitors. AID 2451. purified Giardia FBPA. hit rate 0.71% among 290,000; note: nearly all actives have a fitted effect of over 55% in size
Target sequence (A8B2U2 whole entry, looked up): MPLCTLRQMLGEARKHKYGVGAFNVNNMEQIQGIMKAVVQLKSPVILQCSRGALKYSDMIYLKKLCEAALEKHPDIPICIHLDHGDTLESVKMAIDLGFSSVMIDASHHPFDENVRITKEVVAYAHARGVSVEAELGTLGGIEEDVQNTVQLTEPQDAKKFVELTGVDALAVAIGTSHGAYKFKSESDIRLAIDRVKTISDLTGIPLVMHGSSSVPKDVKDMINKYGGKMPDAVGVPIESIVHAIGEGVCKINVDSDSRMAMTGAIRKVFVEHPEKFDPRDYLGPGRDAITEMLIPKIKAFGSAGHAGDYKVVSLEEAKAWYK
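Giardia FBPA (40 nM reagent) was preincubated 10 min at RT with compound (up to 57.5 uM final), then substrate plus GAPDH/TPI/NAD/arsenate coupling system with diaphorase/resazurin was added; resorufin fluorescence (525/598 nm) was read after 20 min.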
NS1 function inh: inhibitors of influenza NS1 protein function | Potency, µM (titrated, usually from 46.1 µM) | hit rate 0.4% among 270,000; calls by dose curve; note: actives are rising curves; nearly all actives have a fitted effect of over 50% in size
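A cell-based growth assay was used: compounds that relieve NS1-induced slow growth of budding yeast raise OD600. Assay medium was yeast nitrogen base with ammonium sulphate and -URA supplement, pH 6.0, with 2% galactose.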
Shiga toxin inh: inhibitors of Shiga toxin in Vero cells; inhibition, % at 38.7 µM; Vero cells, Shiga toxin protein synthesis inhibition reporter; hit rate 9.2% among 290,000; in the data active = inhibition mostly above about 28%, no sharp cut-off; inactive = mostly below about 43%
Cycloheximide cs: counter-screen for Shiga toxin inhibitors: cycloheximide protein synthesis inhibition; hit rate 12% among 300,000; AID 2314; max response, %; cell reporter, cycloheximide protein synthesis inhibition counterscreen; in the data active = max response mostly above about 13%, no sharp cut-off; inactive = mostly below about 14%; note: read at 38.3 µM for the half of the compounds with a filed dose
A number is an active result; 0 = inactive; ? = inconclusive; - = no result given; + = active, no number; [ ] = dose if it differs, or a comment. Shown are actives, neighbours in structure and some others; about 14% of the full set was active somewhere. Unless noted, calls come from the whole dose curve; as a rule, active = well fitted curve in the direction sought with a large enough effect; inconclusive = small, poorly fitted or top-dose-only effect, or another doubt; inactive = no such curve, though single readings can be large; an effect the other way counts as inactive or inconclusive.

SMILES	LmPK inh	FBPA Giardia inh	NS1 function inh	Shiga toxin inh	Cycloheximide cs
O=C(NNC(=S)NCc1ccco1)c1ccc(Cl)s1	0	0	0	0	0
COc1ccc(-c2cc(=O)c3c(O)c(OC)c(O)cc3o2)cc1	?	0	0	45.5	37.3
C=CCN1C=CC(=C/C=C(/C#N)C(=O)OCC)C=C1	0	0	0	0	34
CN(C(=O)c1cccs1)C1(C)CCS(=O)(=O)C1 (stereo unspecified)	0	-	0	0	0
Cc1nn(-c2ccccc2)c(C)c1CCC(=O)O	0	0	0	90	42
Cc1occc1C(=O)Nc1nnc(C(F)(F)F)s1	0	0	0	0	0
CC(C)CC(=O)c1c[nH]c(C(=O)NCCc2ccccn2)c1	0	0	0	0	27.8
O=C(CCO)c1ccc(O)cc1	0	0	0	0	0
CC1(C)Cc2c(cnn2-c2ccccc2)C(NC(=O)CCc2ccc(=O)[nH]n2)C1 (stereo unspecified)	0	0	0	0	0
CCOc1cc(/C=C2\NC(=O)NC2=O)ccc1OC(C)C(=O)O (stereo unspecified)	0	0	0	0	0
O=C(Nc1cccnc1)c1ccccc1Cl	0	0	0	-	0
S[C@@H]1CCCN(Cc2ccccc2)C1	-	-	0	-	-
C=C1c2c(Cl)ccc(O)c2C(O)=C2C(=O)[C@@]3(O)C(O)=C(C(N)=O)C(=O)[C@@H](N(C)C)[C@@H]3[C@@H](O)[C@H]12	-	0	-	-	-
COc1ccccc1N(CC1CO1)S(=O)(=O)c1ccc(C)cc1 (stereo unspecified)	0	0	0	0	0
CCCn1cc(CN2CCC(n3nccc3NC(=O)c3ccccc3)CC2)c(C)n1	0	-	0	0	0
Cc1ccc(CS(=O)(=O)c2cn(CC(=O)N3CCOCC3)c3ccccc23)cc1	0	-	0	0	0
C[C@](N)(COP(=O)(O)O)C(=O)O	-	0	-	-	-
CCNc1ncc2nc(-c3ccc(F)cc3)c(=O)n(CCOC)c2n1	-	0	-	-	-
CSc1nc2ccc(NC(=O)C3CCCO3)cc2s1 (stereo unspecified)	0	0	0	112	40
Cc1sc2ncnc(NCC(O)c3ccc([N+](=O)[O-])cc3)c2c1C (stereo unspecified)	0	0	0	0	0
COC(=O)CSc1nnc(-c2ccc(OC)c(OC)c2)o1	0	0	0	0	0
Cn1cnc(S(=O)(=O)NCc2ccc(Br)cc2)c1	0	0	0	0	0
Cc1ccc(N(CC(=O)NCc2ccc3c(c2)OCO3)S(C)(=O)=O)cc1	0	0	0	0	0
CN(C(=O)c1ccco1)c1nc(-c2ccccc2)cs1	0	0	0	35.9	38.4
CC(C)N1C(=O)CCC1C(=O)NCc1cccs1 (stereo unspecified)	0	0	-	0	43
SMILES	LmPK inh	FBPA Giardia inh	NS1 function inh	Shiga toxin inh	Cycloheximide cs
CCN(CC1CCCO1)C(=O)c1cc(COc2cc(C)c(Cl)c(C)c2)on1 (stereo unspecified)	0	0	0	73	44
O=C(O)c1ccc(N/N=C/c2ccnc3ccccc23)cc1	0	0	0	91	41
Cc1nn(C)c(C)c1NC(=O)c1ccc(Cl)cc1	0	0	0	0	0
O=C(CSc1ccccc1)N1CCC2(CC1)OCCO2	0	0	0	54	36
COCCC(=O)N1CCC(Oc2ccc(C(=O)N3CCC[C@H]3CO)cc2)CC1	0	-	0	0	0
CN(C)C(/C=C/Nc1cccc([N+](=O)[O-])c1)=C(C#N)C#N	0	0	-	0	0
CO/N=C(\C(=O)N[C@@H]1C(=O)N2C(C(=O)O)=C(CSc3nc(=O)c(O)nn3C)CSC12)c1csc(N)n1 (stereo partly specified)	-	0	0	-	-
COc1ccc(C)cc1NC(=O)n1ncc2c(C)cccc21	0	0	0	0	0
COc1ccc(/C(O)=C2/C(=O)C(=O)N(Cc3cccnc3)C2c2ccccn2)cc1 (stereo unspecified)	0	0	0	61	24
O=C(NC1CCCCCC1)c1ccc(CN2CCOCC2)cc1	0	0	0	95.9	40.6
CC(=O)Nc1sc(N/N=C/c2ccccc2)nc1-c1ccc(C)cc1	0	0	0	0	18
CCOC(=O)c1[nH]c(C)c(C(=O)Nc2ccccc2F)c1C	0	0	0	60	25
CCn1c(SCC(=O)Nc2nc(-c3ccc(C)cc3)cs2)nnc1-c1ccccc1	0	0	0	0	0
CCc1ccc(/C=C/C(=O)c2ccc(N3CCOCC3)cc2)cc1	0	0	0	+	15
COc1ccc(CNC(=O)C2CCN(S(=O)(=O)N3CCCCC3)CC2)c(OC)c1	0	0	0	0	0
CCOC(=O)/C(=N\NC(=O)c1ccccc1)c1ccccc1	0	0	0	0	0
O=C(NC(=S)Nc1ccc(CN2CCOCC2)cc1)c1cc2ccccc2o1	0	0	0	0	0
CCS(=O)(=O)N1CCC(C(=O)Nc2ccc(C(C)=O)cc2)CC1	0	0	?	0	0
COc1ccccc1/C(O)=C(\C#N)c1nc2ccccc2[nH]1	0	0	-	0	0
Cc1ccc(NC(=O)NCc2cccnc2)cc1	0	-	0	0	19
Nc1nc(NC(=O)c2ccccc2Cl)nn1-c1ccccc1	0	0	0	0	0
Cc1ccc(NC(=O)CN2CCCC2)cc1	0	0	0	-	0
N#C/C(=C/c1ccc(N2CCCCCC2)o1)c1cccc(F)c1	0	?	0	0	0
Cc1ccc(C(C)C)c(OCCNC(=O)c2ccccc2O)c1	0	0	0	0	0
O=C(NN=C1CCCC1)c1sc2ccccc2c1Cl	0	0	-	43	38
SMILES	LmPK inh	FBPA Giardia inh	NS1 function inh	Shiga toxin inh	Cycloheximide cs
O=C1C=C(N2CCCCC2)C2(CCCCC2)O1	0	0	0	0	0
Cc1cc([N+](=O)[O-])ccc1-c1ccc(C2Nc3ccccc3C(=O)N2O)o1 (stereo unspecified)	0	0	0	0	0
CC1(CCl)N([O-])C2=C(CCCC2)[N+]1=O (stereo unspecified)	0	?	0	0	14
CN1C(=O)S/C(=C\c2ccc(-n3cncn3)cc2)C1=O	0	0	0	0	0
COc1ccc(C(=O)Nc2cnn(Cc3c(F)cccc3Cl)c2)cc1OC	0	0	0	0	12.4
COc1ccc(N2CC(C(=O)NC3CCCCC3)CC2=O)cc1 (stereo unspecified)	0	0	0	0	0
O=C(O)c1ccccc1C(=O)NCC(O)COc1ccc(Cl)cc1 (stereo unspecified)	0	0	0	55	38
Cc1ccc(-c2nc(C=Nc3ccc(O)cc3)c(O)o2)cc1	0	0	-	125	44
Cc1ccc(OCc2cc(C(=O)N3CCN(C4CCCC4)CC3)no2)cc1C	0	-	0	52.8	41.7
COC(=O)c1sccc1S(=O)(=O)N1CCCC(N(C)CCc2ccccn2)C1 (stereo unspecified)	0	-	0	0	0
O=C1N[C@@]2(CN3CCC2CC3)C(=O)N1CN(Cc1ccccc1)c1ccccc1	-	-	0	-	-
CCN(Cc1ccccc1)C(=O)CCCOc1ccccc1	0	0	0	77	26
O=C(COc1ccc(S(=O)(=O)N2CCCC2)cc1Cl)Nc1ccc2c(c1)OCO2	0	0	0	0	0
O=C(c1ccc(OCCCc2cnc[nH]2)cc1)C1CC1	-	0	-	80	35
C/C=C/c1ccc(OCCCCn2cncn2)c(OC)c1	0	0	0	54	34
COc1cc(/C=N/Nc2ccnc(=O)[nH]2)ccc1O	0	?	0	0	32
